We go through 40 compounds from PubChem BioAssay (NCI).

Compounds without any hit were thinned out: in the full panel of roughly 83,000, 20% have a hit.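 Assay: single dose, 48 h. Readout: percent growth (0 = no net growth; negative = cell death). Active: <10.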 Values without a mark were called inactive. Active and inactive are the calls of the source.

The first test has as its system OVCAR-5 ovarian. In words: NCI-60 one-dose screen, 48 h (100 = growth as untreated, 0 = no growth, -100 = all killed). Conditions: 10 µM.
For `Cc1cccc(-c2nc(Nc3ccccc3C(=O)O)c3ccccc3n2)c1`, the growth is 77%.

On to `C=C1CCC2C3(C)COC(c4cccc(F)c4)OC3CCC2(C)C1CC(O)C1=CCOC1=O` (configuration not stated), for which the growth was 76.1%.

For `CC1CC(c2ccc(N(C)C)cc2)=NN1c1nc(O)c(C2=c3cc(Br)ccc3=NC2=O)s1` (configuration not stated), the growth was 123%.

Turning to `C/C(=N\NC(N)=S)c1ccc(Nc2nc(SC(C)C)nc(-c3ccccc3)c2C#N)cc1`, the growth is 75.6%.

Consider `O=c1c2ccccc2nc(COc2ccccc2)n1/N=C/c1ccc(N2CCCC2)cc1`, for which the growth is 96.6%.

Consider `CN1CCN(Cc2ccc(NC(=O)c3cncc(C#Cc4cnc5ccc(N[C@H]6CCOC6)nn45)c3)cc2C(F)(F)F)CC1`, for which the growth was -72% (active).

For `Cn1cc(-c2cc(N)n3nc(-c4c[nH]c5ccc(Br)cc45)cc3n2)c2cc(Br)cnc21`, the growth is -61.9% (active).

Regarding `CC(=O)Nc1ccc(-n2cnc3cc(-c4ccc(NS(C)(=O)=O)cc4)ccc32)cc1`, the growth was 79.3%.

`COc1ccccc1C(=O)NNC(=O)CSc1nc2c(c(=O)[nH]1)CCCC2`: the growth was 108%.

In the case of `O=c1[nH]c2ccccc2cc1CSc1ccc(Nc2nccc(-c3ccc(C(F)(F)F)cc3)n2)cc1`, the growth was 36%.

Consider `COc1cnc2c(c1)C(=O)c1c-2n(CCCNCCO)c(=O)c2cc(OC)c(OC)cc12`, for which the growth was 24%.

Turning to `C/C(=N\N=C\c1ccc(Cl)c([N+](=O)[O-])c1)c1ccc2c(c1)Nc1ccccc1S2`, the growth is 72.8%.

In another test the test system is OVCAR-4 ovarian. The test is described as above. The conditions noted are these: 10 µM.
Regarding `C#CCNC(=O)CCC(=O)OC[C@]12CC[C@@H](C(=C)C)[C@@H]1C1CC[C@@H]3[C@@]4(C)CCCNC(C)(C)[C@@H]4CC[C@@]3(C)[C@]1(C)CC2` (some centres not stated), the growth was 30.3%.

In the case of `Cc1ccc(-c2nc(Nc3ccc(S(N)(=O)=O)cc3)c3ccccc3n2)cc1`, the growth was 61.7%.

For `N#Cc1ccc(-c2nn(-c3ccc(C(=O)O)cc3)cc2CNc2cccc(Br)c2)cc1`, the growth is 75.5%.

With `Cc1noc2c(Cc3ccc([N+](=O)[O-])cc3)nn(CC(=O)N/N=C/c3ccc(Br)cc3)c(=O)c12`, the growth was 17.9%.

On to `Cc1ccc(/C=C/C(=O)c2ccc(NC(=O)CSc3nnc(-c4c[nH]c5ccccc45)n3-c3ccccc3)cc2)c(C)c1`, for which the growth was 13.1%.

As for `O=C1c2ccccc2C(=O)c2c1c(C(=O)c1ccc(Cl)cc1)n1c2ccc2c3ccccc3ccc21`, the growth was 107%.

In the case of `COc1ccc(C(=O)Nc2sc3c(c2C#N)CCC(=O)C3)cc1C(F)(F)F`, the growth is 21.7%.

For the compound `COc1ccc(C2NC(=S)NC(C)=C2C(=O)OC(C)C)cc1OC` (configuration not stated), the growth is 99.3%.

As for `COc1ccc(OC)c(/C=N/NC(=O)c2ccc3nc(-c4ccc(Cl)cc4)[nH]c3c2)c1`, the growth is 61.1%.

On to `Nc1nc(Nc2ccc(Cl)cc2)n(Cc2cccc(Br)c2)n1`, for which the growth was 9.75% (active).

Take `O=C(CSc1nnc(-c2ccc3nc(-c4ccc(Cl)cc4)[nH]c3c2)o1)Nc1ccc(Br)cc1`: the growth was 16.4%.

For `COc1cc2c(cc1OC)CN(CCCCOc1cc(O)c3c(=O)cc(-c4ccccc4)oc3c1)CC2`, the growth was 30%.

Take `O=C(CSc1nnc(-c2c[nH]c3ccccc23)n1-c1ccccc1)c1ccc(Br)cc1`: the growth was 46.2%.

For the compound `Cc1ccc(/C=C/C(=O)c2ccc(NC(=O)CSc3nnc(-c4c[nH]c5ccccc45)n3-c3ccccc3)cc2)cc1`, the growth is 85.2%.

With `CC1=C(c2cc(-c3ccc(Cl)cc3)c(C#N)c(N)n2)C(c2ccccc2)NC(=S)N1` (configuration not stated), the growth was 81.3%.

`COc1ccc(-c2cc(-c3cc(C(=O)c4ccccc4)n4ccc(C)cc34)nc(N)c2C#N)cc1`: the growth is 24.2%.

`COc1cc2c3c(n(CCCNCCO)c(=O)c2cc1OC)-c1nc2c(cc1C3=O)OCO2`: the growth is 26.1%.

For `COc1ccc(/C=C/C(=O)c2ccc(N3CCN(C)CC3)cc2)c(C(F)(F)F)c1`, the growth is 43.9%.

As to `Cn1cc(/C=N/Nc2cccc(Cl)n2)c2ccccc21`, the growth is 60.3%.

In the case of `COc1ccc(C(=O)CSc2nnc(-c3c[nH]c4ccccc34)n2-c2ccccc2)cc1`, the growth is 0.569% (active).

Take `N#Cc1c(NC(=O)c2ccc(C(F)(F)F)c(Cl)c2)sc2c1CCC(=O)C2`: the growth is -21.1% (active).

For `COc1cc(/C=C/C(=O)c2ccc(NC(=O)CSc3nnc(-c4c[nH]c5ccccc45)n3-c3ccccc3)cc2)cc(OC)c1OC`, the growth was 93%.

On to `O=C(Nc1cccc([N+](=O)[O-])c1)Nc1cccc([N+](=O)[O-])c1`, for which the growth is 73.6%.

As for `COc1cc(NC(=O)CSc2nnc(-c3ccc4nc(-c5ccc(Cl)cc5)[nH]c4c3)o2)cc(OC)c1OC`, the growth is 61.9%.

With `O=S(=O)(Nc1ncccn1)c1ccc(-n2c(-c3ccc(Br)cc3)nc(-c3ccccc3)c2-c2ccccc2)cc1`, the growth was 57.7%.

In the case of `CCN1CCN(Cc2ccc(C(=O)Nc3cccc(-c4cn(-c5ccc6oc(=O)ccc6c5)nn4)c3)cc2C(F)(F)F)CC1`, the growth was -100% (active).

`Cc1cc(=O)oc2cc(OCCCCOc3ccc(/C=C/C(=O)Nc4ccc(F)c(Cl)c4)cc3)ccc12`: the growth is 37.9%.

In the case of `Cc1cc(C)nc(/N=C(\N)Nc2ccc(S(=O)(=O)Nc3nc(C)cc(C)n3)cc2)n1`, the growth was 111%.

Regarding `Cc1cccc(-c2nc(Nc3ccccc3C(=O)O)c3ccccc3n2)c1`, the growth was 41.9%.

For the compound `C=C1CCC2C3(C)COC(c4cccc(F)c4)OC3CCC2(C)C1CC(O)C1=CCOC1=O` (configuration not stated), the growth is 67.1%.

With `CC1CC(c2ccc(N(C)C)cc2)=NN1c1nc(O)c(C2=c3cc(Br)ccc3=NC2=O)s1` (configuration not stated), the growth is 94.5%.

On to `C/C(=N\NC(N)=S)c1ccc(Nc2nc(SC(C)C)nc(-c3ccccc3)c2C#N)cc1`, for which the growth was 57.7%.

As for `O=c1c2ccccc2nc(COc2ccccc2)n1/N=C/c1ccc(N2CCCC2)cc1`, the growth is 81.8%.

For `CN1CCN(Cc2ccc(NC(=O)c3cncc(C#Cc4cnc5ccc(N[C@H]6CCOC6)nn45)c3)cc2C(F)(F)F)CC1`, the growth was -65.3% (active).

In the case of `Cn1cc(-c2cc(N)n3nc(-c4c[nH]c5ccc(Br)cc45)cc3n2)c2cc(Br)cnc21`, the growth is -41.1% (active).

For the compound `CC(=O)Nc1ccc(-n2cnc3cc(-c4ccc(NS(C)(=O)=O)cc4)ccc32)cc1`, the growth is 60%.

`COc1ccccc1C(=O)NNC(=O)CSc1nc2c(c(=O)[nH]1)CCCC2`: the growth is 105%.

For the compound `O=c1[nH]c2ccccc2cc1CSc1ccc(Nc2nccc(-c3ccc(C(F)(F)F)cc3)n2)cc1`, the growth is -60.3% (active).

Turning to `COc1cnc2c(c1)C(=O)c1c-2n(CCCNCCO)c(=O)c2cc(OC)c(OC)cc12`, the growth was 47.8%.

Consider `C/C(=N\N=C\c1ccc(Cl)c([N+](=O)[O-])c1)c1ccc2c(c1)Nc1ccccc1S2`, for which the growth is 23.7%.
